# Records with an inconclusive call do not appear. Values without a mark were called inactive. Calls follow the shape of the dose curve; as a rule, active = well fitted activation curve with a large enough effect in the signal ratio in the repeat runs (not every such curve was filed as active); inconclusive = weak or mixed curves; inactive = flat fitted curve, though single readings scatter; the % refers to the signal ratio.
# Assay: qHTS assay to identify small molecule agonists of the hypoxia (HIF-1) signaling pathway (AID 1224846)
# Conditions: HRE-bla ME-180 cells, beta-lactamase ratio, 17 h; series mostly up to 76.8 µM; activation: at the top concentration
# Description: U.S. Tox21 Program National Center for Advancing Translational Sciences [NCATS] NIH Chemical Genomics Center [NCGC] U.S. Environmental Protection Agency [EPA] National Institutes of Environmental Health Sciences [NIEHS] National Toxicology Program [NTP] U.S. Food and Drug Administration [FDA] Tox21 Assay Overview: Hypoxia-inducible factor-1 (HIF-1) is the major hypoxia-regulated transcription factor that controls cellular responses to low oxygen concentration. HIF-1 is composed of two subunits: hypoxia responsive HIF-1-alpha and constitutively expressed HIF-1-beta, which is also known as aryl hydrocarbon receptor nuclear translocator. During hypoxic conditions, HIF-1-alpha heterodimerizes with HIF-1-beta and translocates into the nucleus where the HIF-1 complex binds to the hypoxia-response element (HRE) and activates expression of target genes such as VEGF (vascular endothelial growth factor). The HIF-1 pathway is essential to normal growth and development, and is involved in the pathophysiology of cancer, inflammation, and ischemia. Using a beta-lactamase reporter-gene under control of the hypoxia response element, a cell-based assay [CellSensor(TM) HRE-bla ME-180 from Life Technologies, Carlsbad, CA] was used to measure hypoxia-induced signaling. Tox21 10K library compounds were measured for their ability to induce the reporter gene activity.
# Tox21 Assay Protocol Summary: HRE-bla ME-180 cells were dispensed at 2,000 cells per well in 6 uL of assay medium containing 0.5% dialyzed FBS into black wall/clear-bottom 1536-well plates using a Multidrop Combi (Thermo Scientific, Waltham, MA) dispenser. After the assay plates were incubated at 37C and 5% CO2 for 5 hrs, 23 nL of compounds dissolved in DMSO, positive controls or DMSO only was transferred to each well of the assay plate using a Pintool station (Kalypsys, San Diego, CA). The assay plates were incubated at 37C and 5% CO2 for 17 hrs. One uL of LiveBLAzerTM B/G FRET substrate (CCF4-AM) (Life Technologies) was added to each well using a Flying Reagent Dispenser (Aurora Discovery, San Diego, CA).
# % is scaled to controls: 0 for no effect and ±100 for the full control effect.
row,SMILES,activation
1,CCC(C)Br (stereo not given),0.759%
2,OCC(Br)CBr (stereo not given),-0.0171%
3,COCCC#N,-0.484%
4,CO/N=C(/C1=NOCCO1)c1ccccc1Oc1ncnc(Oc2ccccc2Cl)c1F,4.85%
5,O=[N+]([O-])c1ccc(Cl)c(Cl)c1Cl,0.149%
6,CN=C=O,-0.59%
7,[Cl-].[Cl-].[Sn+2],0.56%
8,CSC(C)(C)/C=N/O,-0.0221%
9,NC(=O)C(Cl)Cl,-0.914%
10,Clc1ccc(C2(Cn3cncn3)OCCO2)c(Cl)c1,0.124%
11,C=CCBr,0.0817%
12,CN,-1.29%
13,O=NN(CCO)CCO,-0.0388%
14,CCCCN(CCCC)C(=S)S,-1.97%
15,C[C@]12CC[C@H]3[C@@H](CCC4=CC(=O)CC[C@@H]43)[C@@H]1CC[C@@H]2OC(=O)CCc1ccco1,1.38% [at 35.5 µM]
16,Nc1nc(N)c(N)c(N)n1,5.61%
17,O=[N+]([O-])c1ccc(CCl)cc1,-0.444%
18,Cc1cnc2c(C(=O)O)c(Cl)ccc2c1,-1.32%
19,CSC(=O)c1c(C(F)F)nc(C(F)(F)F)c(C(=O)SC)c1CC(C)C,2.98%
20,CCCCn1cc[n+](C)c1 (tested in a mixture with another compound),0.0299%

row,SMILES,activation
1,N#CSCc1ccccc1,-0.579%
2,ClC1(Cl)C2(Cl)C3(Cl)C4(Cl)C(Cl)(Cl)C5(Cl)C3(Cl)C1(Cl)C5(Cl)C24Cl (stereo not given),0.262%
3,CNC(=O)CSP(=O)(OC)OC,0.0529%
4,COC(=O)c1cc(Oc2ccc(Cl)cc2Cl)ccc1[N+](=O)[O-],4.42%
5,NC1CCC(CC2CCC(N)CC2)CC1 (stereo not given),-0.0807%
6,CN1C2CCC(C)(C)C1CC(OC(=O)C(O)(c1cccs1)c1cccs1)C2 (stereo not given),-0.631% [at 35.5 µM]
7,C#CC1(O)CCCCC1,0.283%
8,CCOC(=O)CCN(SN(C)C(=O)Oc1cccc2c1OC(C)(C)C2)C(C)C,1.49%
9,Cc1c([N+](=O)[O-])c(C)c([N+](=O)[O-])c(C(C)(C)C)c1[N+](=O)[O-],-2.58%
10,O=c1[nH]c2cc(Cl)ccc2n1C1CCNCC1,0.581% [at 35.5 µM]
11,CCCN,-1.12%
12,COc1cnc(OC)n2nc(NS(=O)(=O)c3c(OCC(F)F)cccc3C(F)(F)F)nc12,-0.765%
13,O.O.O.O.O.O.O=S(=O)([O-])[O-].[Ni+2],1.72% [at 35.5 µM]
14,CCOP(=O)(Sc1ccccc1)Sc1ccccc1,6.47%
15,Cc1ccn2nc(S(=O)(=O)Nc3c(F)cccc3F)nc2n1,0.0662%
16,O=C(O)CCCCCCNC1c2ccccc2CCc2ccccc21,0.35% [at 35.5 µM]
17,COC(=O)C(C)N(C(=O)c1ccco1)c1c(C)cccc1C (stereo not given),2.72%
18,Nc1c(Cl)c(Cl)c(Cl)c(Cl)c1Cl,-1.08%
19,ClCBr,-0.0605%
20,COc1ccc(Cc2nccc3cc(OC)c(OC)cc23)cc1OC,0.378% [at 35.5 µM]

# — PubChem BioAssay (Tox21)
